This is part of a sample that, as a whole, favours compounds with a hit. Of some 83,000 tested, about 20% had one in any assay.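 The test compound was applied at a single concentration to cells in 96-well plates for 48 hours, and percent growth was recorded.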 Values without a mark were called inactive. Calls of active or inactive are those of the source. The calls were made as follows: active = growth percent below 10; inactive = the rest.
Experiments:
Assay in all cases: NCI-60 one-dose screen, 48 h (100 = growth as untreated, 0 = no growth, -100 = all killed)
Conditions in all cases: 10 µM
SK-MEL-2 melanoma = system: SK-MEL-2 melanoma
EKVX NSCLC = system: EKVX NSCLC
SN12C renal = system: SN12C renal
UO-31 renal = system: UO-31 renal
TK-10 renal = system: TK-10 renal
ACHN renal = system: ACHN renal
CAKI-1 renal = system: CAKI-1 renal
A498 renal = system: A498 renal
CCRF-CEM leukemia = system: CCRF-CEM leukemia
MOLT-4 leukemia = system: MOLT-4 leukemia

| Structure (SMILES) | growth (SK-MEL-2 melanoma) | growth (EKVX NSCLC) | growth (SN12C renal) | growth (UO-31 renal) | growth (TK-10 renal) | growth (ACHN renal) | growth (CAKI-1 renal) | growth (A498 renal) | growth (CCRF-CEM leukemia) | growth (MOLT-4 leukemia) |
| --- | --- | --- | --- | --- | --- | --- | --- | --- | --- | --- |
| Cc1cc(=O)oc2cc(OCCCCOc3ccc(/C=C/C(=O)Nc4cccc(Cl)c4)cc3)ccc12 | 86.9% | 71.3% | 73.8% | 84.9% | 66.2% | 81.4% | 73.2% | 80.7% | 83.4% | 80.6% |
| N#Cc1c(NC(=O)c2ccc(C(F)(F)F)cc2)sc2c1CCC(=O)C2 | -57.9% (active) | -42.6% (active) | -31.9% (active) | -99.9% (active) | -53.7% (active) | -100% (active) | -21.7% (active) | 2.58% (active) | 7.92% (active) | 9.79% (active) |
| COc1ccc(CN2[C@@H](C(=O)NCc3ccc(C(=O)NO)cc3)Cc3c([nH]c4ccccc34)[C@@H]2C2CC2)cc1 | 12.2% | 28.9% | 29% | 40.5% | 8.46% (active) | 35.5% | 22.5% | -5.06% (active) | 15% | 11% |
| Cc1ccc(-c2ccc(SCC(=O)Nc3ccc(S(N)(=O)=O)cc3Br)nn2)cc1 | 80.6% | 62.5% | 39.5% | 70.6% | 84.7% | 11.7% | 56.9% | 87.2% | 93.4% | 89.9% |
| COc1ccc(-c2ccc(/C=N/NC(=O)c3[nH]c4ccc(Br)cc4c3-c3ccccc3)o2)cc1 | 34.3% | 60.1% | 35% | 43.9% | 88.4% | 30.9% | 28.4% | 73.9% | 10.5% | 20.9% |
| COc1ccc(C(=O)/C=C/c2cc(F)cc(C(F)(F)F)c2)cc1S(N)(=O)=O | 12.8% | 7.02% (active) | -69.1% (active) | -92.7% (active) | -12.4% (active) | -100% (active) | -85.7% (active) | 88.2% | 4.86% (active) | 1.63% (active) |
| O=c1[nH]c2ccccc2cc1CSc1ccc(Nc2nccc(-c3ccc(C(F)(F)F)cc3)n2)cc1 | 85.4% | 7.65% (active) | -19.7% (active) | 5.37% (active) | -6.8% (active) | -29.1% (active) | 12.7% | -50.2% (active) | 75% | 55.6% |
| Nc1cc(-c2cccc(C(=O)NCc3ccc4c(c3)OCO4)c2)ccn1 | 105% | 76.8% | 104% | 71.9% | 103% | 97% | 92.3% | 106% | 98.9% | 91.1% |
| CCOc1ccc(/C=N/NC(=O)Cn2nc(Cc3ccccc3)c3onc(C)c3c2=O)cc1 | 3.12% (active) | 23.9% | 8.3% (active) | -2.49% (active) | 25.6% | 6.42% (active) | 12% | -6.43% (active) | 86.6% | 79.6% |
| CC(C)C1=C[C@@]23CC[C@@H]4[C@](C)(CCC[C@]4(C)C(=O)NCc4ccccc4)[C@H]2C[C@@H]1[C@H]1C(=O)OC(=O)[C@H]13 | 47% | 33.9% | 52.1% | 43.4% | 44.9% | 25.7% | 77.1% | 85.2% | 16.7% | 15.5% |
| COc1ccc2cc([C@H](C)C(=O)NCc3ccccc3)ccc2c1 | 31% | 42.5% | 33.5% | 46.3% | 65.7% | 54.9% | 34.7% | 63.1% | 31% | 47% |
| COC[C@@H](CC(C)C)N=C1NC(=O)/C(=C/c2ccc3ncoc3c2)N1 | -75.8% (active) | 18% | 15.1% | -8.68% (active) | 36.5% | 7.63% (active) | 6.77% (active) | -9.51% (active) | 15.2% | 11.3% |
| CCOP(=O)(OCC)O[C@H]1CCC(=O)[C@@H]2[C@H]1[C@H]1C[C@@H]3[C@@]4(C)CCCC(C)(C(=O)OC)[C@@H]4CC[C@@]23C=C1C(C)C (stereo not given in full) | 71.3% | 41.5% | 65.4% | 53.5% | 83.2% | 65.2% | 63.2% | 91.1% | 55.1% | 30% |
| Cn1cc(/C=N/Nc2ccnc3cc(Cl)ccc23)c2ccccc21 | -72.3% (active) | -85.1% (active) | -59.4% (active) | -90.1% (active) | -72.1% (active) | -92.7% (active) | -85.3% (active) | -80.2% (active) | -35.6% (active) | -32.1% (active) |
| CN1CCCN(Cc2ccc(C(=O)Nc3cccc(Nc4ccc5c(O)cccc5n4)c3)cc2C(F)(F)F)CC1 | -76.5% (active) | -87% (active) | -86.1% (active) | -56.1% (active) | -65.3% (active) | -74.7% (active) | -85.3% (active) | 61.8% | 8.39% (active) | 9.64% (active) |
| CC1=C2C(=C[C@@](C)(COCOCCCl)[C@@H]2O)C(=O)[C@](C)(O)C12CC2 | -100% (active) | -62.1% (active) | -63% (active) | -44.1% (active) | -1.02% (active) | -48% (active) | -14.7% (active) | -31.5% (active) | 3.19% (active) | -12.4% (active) |
| CC1=C2C(=C[C@@](C)(CO)[C@@H]2O)/C(=N\N)[C@](C)(O)C12CC2 | -100% (active) | -44.2% (active) | 0.386% (active) | -29.2% (active) | 1.74% (active) | -18.6% (active) | 1.03% (active) | -27.8% (active) | 18.8% | 3.48% (active) |
| COc1ccc2c(c1)N=C(C(=O)O)/C2=C/c1sc(Nc2ccc(O)cc2)nc1O | 81.6% | 75.1% | 80.9% | 49.4% | 99.2% | 82.2% | 92.1% | 98.2% | 44.3% | 43% |
| COc1ccc(CN2[C@H](C(=O)NCCCCCCC(=O)NO)Cc3c([nH]c4ccccc34)[C@H]2C2CC2)cc1 | -16.7% (active) | 16.8% | 7.85% (active) | 7.67% (active) | -19.7% (active) | 0.712% (active) | 4% (active) | -38.3% (active) | 19.7% | 12.2% |
| O=C(CNc1nc(-c2ccccc2)cs1)Nc1ccc([N+](=O)[O-])cc1 | 31.1% | 9.52% (active) | 16.9% | -74.3% (active) | -58% (active) | -15.8% (active) | 7.15% (active) | 109% | 14.3% | 15.7% |
| O=C(CSc1nnc(-c2ccc3nc(-c4ccccc4)[nH]c3c2)o1)Nc1ccc(Cl)cc1 | 45% | 48.6% | 46.1% | 40.1% | 55% | 29.5% | 30.5% | 101% | 13.7% | 7.63% (active) |
| O=S(=O)(Nc1ncccn1)c1ccc(-n2c(-c3ccccc3)nc(-c3ccccc3)c2-c2ccccc2)cc1 | 106% | 76.9% | 92.4% | 62.2% | 94.6% | 97.3% | 84.2% | 81.9% | 75.7% | 92.1% |
| Cc1ccc2nc3c(nc2c1)c1cc(I)ccc1n3CCN(C)C | 52.2% | 30.9% | 21.4% | 8.11% (active) | 48.9% | 6.64% (active) | 8.68% (active) | 62.9% | 32.7% | 10% |
| COc1ccc(-c2ccc(SCC(=O)Nc3ccc(C#N)cc3)nn2)cc1 | 114% | 95.1% | 95% | 75.4% | 108% | 80.1% | 81.4% | 124% | 95.9% | 94.4% |
| O=C(c1ccc(Cl)cc1)C1[C@H](c2ccc(Br)cc2)[C@@H](c2ccccc2)NC12C(=O)Nc1ccc(Cl)cc12 (stereo not given in full) | -77.7% (active) | -47.8% (active) | -92.5% (active) | -29.2% (active) | -17.4% (active) | -17.2% (active) | -92.7% (active) | -16.9% (active) | -17% (active) | -28.8% (active) |
| Cc1ccc(/C(N)=N/c2sc(-c3ccccc3)nc2-c2ccccc2)cc1 | 90.7% | 74.2% | 77.8% | 69.9% | 100% | 76.3% | 59.8% | 91.1% | 26.7% | 51.5% |
| CN1CCN(c2ccc(C(=O)/C=C/c3ccc(C#N)cc3)cc2)CC1 | 104% | 82% | 73.8% | 61.8% | 102% | 83.5% | 63.8% | 103% | 65.9% | 90.5% |

Reference: PubChem BioAssay (NCI)
